This is an account of results in the supplement of paper PMC9925115.

SMILES strings stand for the structures. ± gives the uncertainty stated by the source.

In the experiment the test system is FLX1. Description: cell viability z-score within plate (CellTiter-Glo), mean of 3 biological replicates; higher = higher viability relative to plate (less growth inhibition). As to conditions: 2 µM; time (hr): 120. The protocol:
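FLX1 fibrolamellar carcinoma cells (DNAJB1-PRKACA fusion), 600 cells/well in 384-well plates, treated with a Selleck kinase inhibitor library (L1200) at 2 uM for 5 days (120 hr); viability by CellTiter-Glo. A z-score was computed within each plate and averaged over three biological replicates.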
On the technique in general: In ATP-based viability assays light output follows the ATP content of the culture.
As for `COc1ncc(-c2ccc3nccc(-c4ccnnc4)c3c2)cc1NS(=O)(=O)c1ccc(F)cc1F`, the “cell viability z-score within plate” value is 0.539 ± 0.32.

On to `CCC[C@H](NC(=O)/C(C#N)=C/c1cccc(Br)n1)c1ccccc1` [Degrasyn (WP1130)], for which the “cell viability z-score within plate” value is -0.0534 ± 0.15. Take `Cc1cn(-c2cc(NC(=O)c3ccc(C)c(Nc4nccc(-c5cccnc5)n4)c3)cc(C(F)(F)F)c2)cn1` [Nilotinib (AMN-107)]: the “cell viability z-score within plate” value was determined as 0.322 ± 0.59. On to `O=C1NC(=O)/C(=C/c2ccc3c(c2)OC(F)(F)O3)S1`, for which the “cell viability z-score within plate” value was -0.962 ± 0.62. With `O=C(/C=C/c1ccc2ccccc2n1)c1ccncc1`, the “cell viability z-score within plate” value amounted to 0.276 ± 0.49. For the compound `O=C(Nc1cc(C(F)(F)F)cc(C(F)(F)F)c1)c1cc(Cl)ccc1O`, the “cell viability z-score within plate” value was -0.692 ± 0.5. Take `C[S+]([O-])c1ccc(-c2nc(-c3ccc(F)cc3)c(-c3ccncc3)[nH]2)cc1` (stereo not given): the “cell viability z-score within plate” value was -1.58 ± 1.1. As to `O=C(c1cccc(Cl)c1F)N1CCN(Cc2cccc(Nc3nccs3)n2)CC1`, the “cell viability z-score within plate” value is -0.394 ± 0.96.

Regarding `C[C@@]1(C(=O)Nc2ccc(F)nc2)CCCN1c1nc(Nc2cc(C3CC3)n[nH]2)c2cccn2n1`, the “cell viability z-score within plate” value was -1.16 ± 0.41. Take `N#C/C(=C(/N)Sc1ccc(N)cc1)c1ccccc1C(F)(F)F`: the “cell viability z-score within plate” value was -0.253 ± 0.36. On to `CCN1CCN(Cc2ccc(-c3cc4c(N[C@H](C)c5ccccc5)ncnc4[nH]3)cc2)CC1`, for which the “cell viability z-score within plate” value stood at 0.278 ± 0.61. As for `CN1CCN(c2ccc3nc(-c4c(N)c5c(F)cccc5[nH]c4=O)[nH]c3c2)CC1` [Dovitinib (TKI-258) Dilactic Acid], the “cell viability z-score within plate” value was determined as 0.322 ± 0.38. With `O=C(NOCC1CC1)c1ccc(F)c(F)c1Nc1ccc(I)cc1Cl`, the “cell viability z-score within plate” value was 0.606 ± 0.25. Consider `CS(=O)(=O)CCNCc1ccc(-c2ccc3ncnc(Nc4ccc(OCc5cccc(F)c5)c(Cl)c4)c3c2)o1` [Lapatinib], for which the “cell viability z-score within plate” value was determined as 0.823 ± 0.37. Turning to `COc1cc2c(Oc3ccc4[nH]c(C)cc4c3F)ncnc2cc1OCCCN1CCCC1` [Cediranib (AZD2171)], the “cell viability z-score within plate” value was determined as 0.6 ± 0.47. The same measure for `CC(C)(O)CC(=O)NCCn1ccc2ncnc(Nc3ccc(Oc4cccc(C(F)(F)F)c4)c(Cl)c3)c21`: -0.891 ± 0.77; for `COc1cccc2cc(-c3nc([C@H]4CC[C@H](C(=O)O)CC4)n4ncnc(N)c34)[nH]c12`: 0.362 ± 0.51; for `Cc1ncc(-c2ccnc(Nc3ccc(S(C)(=O)=O)cc3)n2)n1C(C)C`: 0.322 ± 0.54.

With `CNC(=O)c1cc(COc2nnc(Nc3ccc(Cl)cc3)c3ccoc23)ccn1` [Telatinib], the “cell viability z-score within plate” value was -1.65 ± 1.2. On to `Cc1cc(Nc2nc(N[C@@H](C)c3ccc(F)cc3)c(C#N)cc2F)n[nH]1`, for which the “cell viability z-score within plate” value amounted to 0.513 ± 0.61.

As to `COc1ccc(S(=O)(=O)N(C(C)=O)c2ccccc2/C=C/c2cc[n+]([O-])cc2)cc1`, the “cell viability z-score within plate” value amounted to 0.21 ± 0.36. Turning to `O=C(O)c1ccc(Nc2ncc3c(n2)-c2ccc(Cl)cc2C(c2c(F)cccc2F)=NC3)cc1`, the “cell viability z-score within plate” value came out at 1.2 ± 0.42. The same measure for `COc1cc2ncnc(Nc3ccc(O)c(Br)c3)c2cc1OC`: 0.753 ± 0.38; for `C[C@]1(O)C[C@@H](c2nc(-c3ccc4ccc(-c5ccccc5)nc4c3)c3c(N)nccn32)C1` [Linsitinib (OSI-906)]: 0.624 ± 0.4.

`C=CC(=O)Nc1ccc2ncnc(Nc3cccc(Br)c3)c2c1`: the “cell viability z-score within plate” value is -1.55 ± 0.85. Consider `Oc1ccc(Nc2nc(-c3ccc(Cl)cc3)cs2)cc1`, for which the “cell viability z-score within plate” value is 0.219 ± 0.2.

As for `CCCS(=O)(=O)Nc1ccc(F)c(C(=O)c2c[nH]c3ncc(-c4ccc(Cl)cc4)cc23)c1F` [Vemurafenib (PLX4032, RG7204)], the “cell viability z-score within plate” value is -3.08 ± 1.3. As for `CCN1CCN(Cc2ccc(Nc3ncc(F)c(-c4cc(F)c5nc(C)n(C(C)C)c5c4)n3)nc2)CC1`, the “cell viability z-score within plate” value was 0.939 ± 0.8. Turning to `COc1cc2nccc(Oc3ccc(NC(=O)NC4CC4)c(Cl)c3)c2cc1C(N)=O` [Lenvatinib (E7080)], the “cell viability z-score within plate” value was -0.399 ± 0.11. `C[C@H]1[C@H](C)CC[C@]2(C(=O)O)CC[C@]3(C)C(=CC[C@@H]4[C@@]5(C)C[C@@H](O)[C@H](O)[C@@](C)(CO)[C@@H]5CC[C@]43C)[C@H]12` [Asiatic Acid]: the “cell viability z-score within plate” value came to 0.124 ± 0.46. The same measure for `COc1cc2ncnc(Oc3ccc(CC(=O)Nc4cnn(C(C)C)c4)cc3)c2cc1OC`: -0.525 ± 0.26. As for `COc1cc2ncnc(Nc3ccc(F)c(Cl)c3)c2cc1OCCCN1CCOCC1` [Gefitinib (ZD1839)], the “cell viability z-score within plate” value is -1.17 ± 1.2.

For `S=C(NCc1ccc2c(c1)OCO2)N1CCN(c2ncnc3c2oc2ccccc23)CC1` [Amuvatinib (MP-470)], the “cell viability z-score within plate” value is -0.826 ± 0.77. On to `CCS(=O)(=O)Nc1ccc2c(c1)/C(=C(/Nc1ccc(CN3CCCCC3)cc1)c1ccccc1)C(=O)N2` [Hesperadin], for which the “cell viability z-score within plate” value was -2.01 ± 0.23. For `CCN(CC)CCCCNc1ncc2cc(-c3cc(OC)cc(OC)c3)c(NC(=O)NC(C)(C)C)nc2n1`, the “cell viability z-score within plate” value was -0.321 ± 0.21.

With `CC(C)n1nc(-c2cc3cc(O)ccc3[nH]2)c2c(N)ncnc21` [Torkinib (PP242)], the “cell viability z-score within plate” value was -0.546 ± 0.32.

Turning to `Nc1ncnc2c1c(-c1cnc3[nH]ccc3c1)nn2C1CCCC1`, the “cell viability z-score within plate” value is -0.241 ± 0.65. In the case of `CNC(=O)c1ccccc1Nc1nc(Nc2ccc(N3CCOCC3)cc2OC)ncc1Cl`, the “cell viability z-score within plate” value is 1.3 ± 1.2. Turning to `CC(C)c1cnn2c(NCc3ccccc3)cc(NCCCCCCN)nc12`, the “cell viability z-score within plate” value turned out to be 0.577 ± 0.3.

Turning to `CCc1cncnc1N1CCN(Cc2nc3ccc(C(F)(F)F)cc3[nH]2)CC1`, the “cell viability z-score within plate” value stood at 0.164 ± 0.73.
